Each structure is given as a SMILES string. Compounds without any hit were thinned out: in the full panel of roughly 83,000, 20% have a hit.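 Testing used 96-well plates and a 48-hour single-concentration exposure. Example: -40 means 40% of the starting cells died.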 A number with no mark means an inactive call. Activity calls are given as the source filed them.

The record followed here is PubChem BioAssay (NCI).

This experiment deals with SK-OV-3 ovarian. Kind of experiment: NCI-60 one-dose screen, 48 h (100 = growth as untreated, 0 = no growth, -100 = all killed). As to conditions: 10 µM. The procedure:
Growth inhibition of the SK-OV-3 human tumor cell line is measured as a screen for anti-cancer activity. Cells are grown in 96 well plates and exposed to the test compound for 48 hours. Compounds are tested at a single concentration, which is 10^-5 M for most compounds. The reported endpoint is percent growth (GI% or GIPRCNT), where numbers from 0 - 100% represent growth inhibition, and numbers from -100% - 0 represent cell death. For example, a value of 40 represents 60% growth inhibition. A value of 0 means no net growth occurred over the course of the experiment. A value of -40 indicates 40% of cells at the beginning of the experiment died by the end of the experiment. A value of -100 means all cells are dead at the end of the experiment.
NCI-60 Human Tumor Cell Lines Screen was performed using the standard one-dose NCI protocol, which is described in more detail at https://dtp.cancer.gov/discovery_development/nci-60/default.htm.
Compounds with GIPRCNT values below 10 were considered active. Activity score was based on GIPRCNT using the following formula: […]
Score is 0 for GIPRCNT values of 100 or above, 50 for GIPRCNT values of 0, and 100 for GIPRCNT values of -100.
With `CS(=O)(=O)c1nccc(-c2c(-c3cccc(OCCc4ccccc4)c3)nc3sccn23)n1`, the growth was 96.5%.

Turning to `COc1ccc(C(=O)CSc2nc(-c3cc(OC)ccc3OC)cc(-c3ccc(OC)cc3)c2C#N)cc1`, the growth was 87.1%.

Consider `Clc1nc2ccc(Br)cc2cc1-c1nc2ccccc2[nH]1`, for which the growth is 54.8%.

With `O=C1/C=C/[C@@H](O)[C@@H]2C[C@@H](O)C[C@H]2/C=C/CCC[C@H](C(F)(F)F)O1`, the growth is 57.8%.

For the compound `COc1ccc(/C=C2\CCCC3=C2NC(N)=NC3c2ccc(OC)cc2)cc1` (stereo not given), the growth is 78.3%.

As to `COc1cc(OC)c2c(=O)c(O)c(-c3ccccc3)oc2c1`, the growth was 81.1%.

For the compound `OCC1OC(n2cnc3c(NCc4ccco4)ncnc32)C(O)C1O` (stereo not given), the growth was -2.77% (active).

As for `O[C@@H]1CO[C@H]2[C@@H]1OC[C@@H]2O`, the growth is 115%.

With `CCCN(CCC)C(=O)[C@H](CC)[C@@H]1CC[C@@H](C)[C@@H]([C@H](C)[C@@H](O)[C@@H](C)C(=O)[C@H](CC)C2O[C@]3(C=C[C@@H](O)[C@]4(CC[C@@](C)([C@H]5CC[C@](O)(CC)[C@H](C)O5)O4)O3)[C@H](C)C[C@@H]2C)O1` (stereo not given in full), the growth is 3.96% (active).

As to `CCOC(=O)/C(=C(\C)N)C1CC(=O)NC1=O` (stereo not given), the growth is 107%.

Take `COc1ccc(C(=O)CC(CC(=O)c2ccc(OC)cc2)c2c(C)nn(-c3ccccc3)c2Cl)cc1`: the growth was 109%.

Take `CC(C)c1cc(N=O)cc(C(C)C)c1O`: the growth was 109%.

In the case of `Fc1ccc(C(c2ccc(F)cc2)C(Cl)Cl)cc1`, the growth was 106%.

As to `CC(CN(C)C)Oc1ccccc1NC1=C(Cl)C(=O)C(Nc2ccccc2OC(C)CN(C)C)=C(Cl)C1=O` (stereo not given), the growth was 58.9%.

On to `CCOC(=O)c1cc(C(=O)c2cc(OC)c(OC)c(OC)c2)n2nc(C)ccc12`, for which the growth is 24.1%.

`CC(=O)Nc1ccc(S(=O)(=O)N/N=C(\C)c2ccc(C)cc2C)cc1`: the growth was 98.5%.

As for `COc1ccc(C(=O)c2ccccc2CN2C(=O)c3ccccc3C2=O)cc1`, the growth is 109%.

For `Cc1ccc(NCCNCC(C)(C)O)c2c(=O)c3ccc(Cl)cc3sc12`, the growth was 79.1%.

Turning to `Cc1ccc(N=Nc2ccccc2)cc1`, the growth is 89.4%.

With `CN(C)c1ccc(/C=N/NC(=O)c2cccc3ccccc23)c(Cl)c1`, the growth is 16.9%.

Consider `O=C(O)c1ccc(-n2cc(CNc3ccc(Cl)cc3)c(-c3ccccc3)n2)cc1`, for which the growth was 107%.

`CCC(CC)n1c(C)cc(=O)n1C(CC)CC`: the growth was 104%.

As for `OCC1OC2C(NC(=S)N2c2ccccc2)C(O)C1O` (stereo not given), the growth is 105%.

On to `O=C(O)c1ccc(-n2cc(CNc3ccc(Oc4ccccc4)cc3)c(-c3ccccc3)n2)cc1`, for which the growth was 112%.

Regarding `COc1ccc(C2CC(c3cc(OC)c(OC)c(OC)c3)=NN2)cc1` (stereo not given), the growth is 81.5%.

Turning to `COc1cc(Cc2cc(-c3ccccc3)n[nH]c2=O)cc(OC)c1OC`, the growth is 71.2%.

For the compound `O=C1c2ccccc2C(=O)c2c1ccc(C(Br)Br)c2Cl`, the growth was 93.4%.

On to `N#Cc1c(-c2ccc(Cl)cc2)csc1NC(=O)Nc1ccc(Cl)c(C(F)(F)F)c1`, for which the growth was 19.9%.

For `O=S(=O)(Oc1ccc(-c2ccc3sccc3c2)cc1)c1ccc(F)cc1`, the growth was 107%.

Take `CN(C)CCCOc1cccc(NC2=C(Cl)C(=O)C(Nc3cccc(OCCCN(C)C)c3)=C(Cl)C2=O)c1`: the growth was 98.2%.

As for `S=C(NCc1ccccc1)NCc1ccccc1`, the growth is 99.2%.

With `COc1ccc(C(=O)N/N=C/c2cc(C(F)(F)F)ccc2Cl)cc1`, the growth was 99.8%.

Turning to `CCn1c(SC/C(=N/O)c2ccccc2)nnc1-c1ccccc1`, the growth is 89.7%.

Turning to `COc1ccc(-c2cc(-c3ccc(Cl)cc3)nc(SCCCCCCC(=O)NO)n2)cc1OC`, the growth was 58.2%.

For `CCN1CC(CCN2CCOCC2)C(C(c2ccccc2)c2ccccc2)C1=O` (stereo not given), the growth is 115%.

With `CC[C@H]1OC(=O)[C@H](C)[C@@H](O[C@H]2C[C@@](C)(OC)[C@@H](O)[C@H](C)O2)[C@H](C)[C@@H](O[C@@H]2O[C@H](C)C[C@H](N(C)C)[C@H]2O)[C@](C)(OC)C/C(C)=C2/O[C@@]1(C)C=C2C`, the growth is 102%.

As to `CC(C)C1=C(O)C2=C(C(=O)C1=O)[C@@]1(C)CCCC(C)(C)[C@@H]1CC2`, the growth was 95.5%.

Turning to `COc1cccc(N=Nc2cccc(OC)c2)c1`, the growth is 84.6%.

As to `CCCCCOC(=O)Nc1nc(=O)n(C2O[C@H](C)[C@@H](O)[C@H]2O)cc1F` (stereo not given in full), the growth is 93.4%.

Turning to `COC(=O)C1(O)NC(=C(C#N)C#N)C(C#N)=C1C(=O)c1ccc(OC)c(OC)c1` (stereo not given), the growth is 98.6%.
